KB-V1 MDR tox: KB-V1 MDR subline cytotoxicity; KB-V1 MDR cells viability, CellTiter-Glo, 72 h; Potency, µM (titrated, usually from 46.1 µM), actives largely listed as cytotoxic; 400,000 compounds, 3.4% hits; also: % is scaled to controls: 0 for no effect and ±100 for the full control effect; nearly all actives have a fitted effect of over 60% in size
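KB-V1 MDR subline cells in DMEM (phenol-red free, 10% FBS) exposed to compounds in qHTS concentration series for 72 h at 37 degrees C. Viability read by CellTiter-Glo luminescence; concentration-effect curves fitted after normalization and correction.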
KB-3-1 cytotox: KB-3-1 parental cell cytotoxicity | KB-3-1 viability, CellTiter-Glo ATP luminescence, 72 h | Potency, µM (series often up to 46.1 µM), usual class: cytotoxic | 400,000 compounds, 1.4% hits | AID 1347075; also: % is scaled to controls: 0 for no effect and ±100 for the full control effect; nearly all actives have a fitted effect of over 60% in size
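Screening of KB-3-1 cells (DMEM, 10% FBS, phenol-red free) ran from lowest to highest compound concentration; after 72 h at 37 °C viability was read luminescently and curves fitted.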
SW480 rereplic: DNA re-replication induction in SW480 cells | SW480 DNA re-replication, Hoechst DNA content imaging, 48 h | Potency, µM (titrated, usually from 46.1 µM), for inactives: at the top dose re-replication activation, actives largely listed as activators | AID 624297 | 340,000 compounds, 1.8% hits; also: % of control where 0% means no effect; nearly all actives have a fitted effect of over 55% in size
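DNA re-replication was detected as more nuclei of elevated Hoechst intensity after 48 hr exposure to compound (23 nL pinned per well of 250 cells).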
MCF10A rereplic: inducers of DNA re-replication in MCF 10A breast cells. 350,000 compounds, 2.9% hits. MCF 10A DNA re-replication, Hoechst nuclear intensity, 48 h. Potency, µM (titrated, usually from 46.1 µM), for the others: top-dose activity, positive = re-replication, actives largely listed as activators; also: % of control where 0% means no effect; nearly all actives have a fitted effect of over 50% in size
ELG1 DNA repair: blocks ELG1-dependent DNA repair in HEK293T cells | HEK293T ELG1-luciferase reporter, luminescence, 16 h; DNA damage induced by 5-fluorouridine | Potency, µM (series often up to 46.1 µM), for inactives: at the top dose activity change, negative = inhibition, most hits filed as inhibitors | 330,000 compounds, 2.3% hits | AID 504467; also: % is scaled to controls: 0 for no effect and ±100 for the full control effect; nearly all actives have a fitted effect of over 55% in size
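HEK293T cells expressing luciferase-tagged ELG1 (2,000/well) received 5-Fluorouridine plus compound or DMSO for 16 hr at 37 °C. Luciferase was read by ONE-Glo luminescence after 30 min at room temperature.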
Starred values were filed as active, the others as inactive; i = inactive; ? = inconclusive; . = not tested or not shown; [ ] = remark or other dose. In the library only some 8.1% were active in any assay of this set; here they are far more common. Calls follow the shape of the dose curve; as a rule, active = well fitted curve in the direction sought with a large enough effect; inconclusive = small, poorly fitted or top-dose-only effect, or another doubt; inactive = no such curve, though single readings can be large; an effect the other way counts as inactive or inconclusive. Potency is read from the fitted curve at half-maximal effect.

SMILES | KB-V1 MDR tox | KB-3-1 cytotox | SW480 rereplic | MCF10A rereplic | ELG1 DNA repair
O=c1cc(-c2ccccc2[N+](=O)[O-])oc2ccccc12 | 14.6µM* | i | ? | 5.17µM* | -5.7%
CCc1ccc(OCC(=O)Nc2ccc(-c3cc4ccccc4oc3=O)c(OC)c2)cc1 | ? | ? | 2.31µM* | -37.1% | -4.7%
Cc1ccc2[nH]c(=O)c(CN(CC3CCCO3)S(=O)(=O)c3c(C)ccc4nsnc34)cc2c1 (stereo not given) | 6.51µM* | ? | -1.5% | -2.0% | -10.6%
O=C(COc1ccccc1)c1cn(CC(=O)N2CCCC2)c2ccccc12 | i | i | 7.2% | -1.7% | 0.0%
O=C(/C=C/c1cn(-c2ccccc2)nc1-c1cccnc1)c1ccco1 | 20.6µM* | ? | ? | ? | 0.0%
O=C1C=C(O)CC(c2ccc(Cl)cc2)C1 (stereo not given) | i | i | 0.8%[9.22 µM] | -1.4% | 4.8%
O=c1[nH]c(-c2ccc(O)cc2)nc2scc(-c3cccs3)c12 | i | i | 11.8% | 7.31µM* | ?
N/C(=N/OC(=O)c1ccccc1Cl)c1nonc1N | i | ? | 3.3% | -33.6% | 0.0%
CC(C)C[C@@H](CN)NC(=O)c1nc[nH]c1C(=O)N[C@@H](C)C(=O)CNC[C@H](C)NC(=O)c1nc[nH]c1C(=O)N[C@@H](CC(=O)O)C(=O)O | ? | i | -7.9% | -5.1% | .
O=C(c1ccccc1)N1CCN(c2ncnc3c2cnn3-c2ccccc2)CC1 | i | i | -0.7% | -6.2% | -4.5%
Cc1cc(-c2ccccc2)nc(Nc2nc3c(C)cccc3c(=O)[nH]2)n1 | i | i | -1.2% | 9.2µM* | .
Cc1ccccc1CN1C(=O)c2ccccc2Sc2ccc(C(=O)OCc3ccco3)cc21 | ? | i | . | . | .
CCOC(=O)N1CCC(NC(=O)c2ccc3c(c2)N=C(C)c2c(C)ccc(C)c2S3)CC1 | 5.17µM* | 2.06µM* | 7.31µM* | 23.0% | ?
CC(C)c1ccc(C(=O)CN2C(=O)NC3(CCc4ccccc43)C2=O)cc1 (stereo not given) | ? | ? | ? | ? | -8.5%
CC(=O)n1cc([C@H]2C=C(C(=O)N3CCN(Cc4ccccc4)CC3)O[C@@H](OCCCCO)C2)c2ccccc21 | i | i | 18.4%[9.22 µM] | -0.9% | -6.3%
Fc1ccc(Nc2nc3ccccc3n3cnnc23)c(F)c1 | i | i | . | . | .
COCCCNC(=O)CSc1nc2cc3c(cc2c(=O)n1CCCC(=O)NCc1ccc(OC)cc1)OCO3 | i | i | 0.2% | -1.9% | -6.4%
COCCCN(Cc1ccco1)C(=O)c1cc2c(s1)-c1ccccc1OC2 | 10.3µM* | ? | . | . | .
NS(=O)(=O)c1ccc(NC(=O)/C=C/c2cccs2)cc1 | i | i | 23.1µM* | -1.7% | ?
Cc1c(O)ccc(C(=O)CN2CCN(Cc3ccccc3)CC2)c1O | i | i | 3.4% | -3.2% | -0.1%
O=C(CSc1n[nH]c(-c2ccccn2)n1)Nc1cccc(Cl)c1 | i | ? | ? | 17.0% | 25.9µM*
CCc1ccc(C=O)cc1 | i | i | . | . | .
COc1cc(C#Cc2c(-c3cncn3C)n(C)c3ccc(Br)cc23)cc(OC)c1 | ? | ? | ? | 44.8% | 9.2µM*
CC(C)(C)c1ccc(CC(=O)N2CCC2(C)C(=O)Nc2cnc3ccccc3c2)cc1 (stereo not given) | 16.4µM* | ? | . | . | .
O=CC1=C(c2ccccc2)Oc2ccccc2O1 | ? | ? | ? | ? | 2.7%
O=C(Nc1cccc(NC(=O)c2ccc(-c3ccc(Br)cc3)o2)c1)c1ccccc1 | i | i | ? | ? | 18.4µM*
CCCCN(C(=O)c1ccccc1Cl)C(CC(C)C)c1nc2ccccc2[nH]1 (stereo not given) | i | i | . | . | .
CCc1nc(SCC(=O)Nc2ccc(N(C)C)cc2)c2ccccc2n1 | i | i | 23.1% | ? | ?
O=S1(=O)CC(N2CC=CC2)CN1Cc1cn(Cc2cccc(C(F)(F)F)c2)nn1 (stereo not given) | i | i | . | . | .

Screening results from PubChem.
